BioA inh-1 = blocks M. tuberculosis BioA enzyme activity | purified M. tuberculosis BioA enzyme, plate reader | inhibition, % at 9.99 µM | 360,000 compounds, 0.096% hits; in the data active = inhibition above about 40%; inconclusive = no clear call, values can overlap the other calls
TcdB GH inh = blocks C. difficile toxin B glycohydrolase activity; P18177; TcdB glycohydrolase enzymatic assay, plate reader; inhibition, % at 9.99 µM; 350,000 compounds, 0.24% hits; AID 652162; in the data active = inhibition above about 10%
FadD28 FP inh = blocks FadD28 binding to the bisubstrate probe; inhibition, % at 12.5 µM; 360,000 compounds, 0.22% hits; fluorescence polarization; in the data active = inhibition above about 8.5%, passing the limit was not always enough; inconclusive = no clear call, values can overlap the other calls
Y pestis TopoI = inhibitors of Yersinia pestis topoisomerase I | Y. pestis Topo-I cleavage product accumulation, plate reader | activity, % at 10 µM | 360,000 compounds, 0.064% hits | AID 504884; in the data active = activity above about 50%, passing the limit was not always enough; inconclusive = no clear call, values can overlap the other calls
BioA inh-2 = blocks M. tuberculosis BioA aminotransferase | shares compounds with BioA inh-1 | purified BioA enzyme, plate reader, dose response | max activity, % | 310 tested, under 10 active | AID 651679;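 also: top concentration of the dilution series was 10 µM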
HepG2 cytotox = HepG2 viability loss; shares compounds with BioA inh-1; HepG2 cytotoxicity, plate reader; max activity, %; 310 tested, under 10 active; AID 651898
3T3 cytotox 5 = NIH3T3 viability loss. AID 651900. NIH3T3 cytotoxicity, plate reader. 310 tested, under 10 active. shares compounds with BioA inh-1. activity change, negative = cytotoxicity, % at 26 µM
* = called active by the depositor; i = inactive; ? = inconclusive; . = no result given. Hits are enriched below; roughly 0.45% of the tested compounds scored in any of these assays. Unless noted, no rule for the calls is given here.

SMILES | BioA inh-1 | TcdB GH inh | FadD28 FP inh | Y pestis TopoI | BioA inh-2 | HepG2 cytotox | 3T3 cytotox 5
COc1cc(-c2nc3ccccc3nc2-c2ccc(O)c(OC)c2)ccc1O | 51* | 10 | -2 | 7 | -6 | 12 | 2
CCOc1ccc(CCNC(=O)c2cnc(C)cn2)cc1OCC | 69* | 0 | . | 5 | -6 | 27 | 6
Cc1nc2nc(SCC(=O)NCCCN3CCOCC3)nn2c(C)c1Cc1ccccc1 | 47* | 1 | 0 | 4 | -5 | 7 | 9
CC(=O)c1ccc(N2CCN(C(=O)Cc3cccs3)CC2)cc1 | 49* | . | -5 | -14 | -6 | 15 | 0
O=C(Nc1ccc2snnc2c1)N1CCN(c2ccccc2)CC1 | 75* | . | -1 | 4 | -8 | 16 | 1
COc1ccc(Br)cc1/C=N/Nc1cccc(C(=O)O)c1 | . | -2 | 5 | 11 | . | . | .
COCC(=O)c1[nH]c2ccccc2c1C | -1 | . | 0 | 7 | . | . | .
C[C@@H]1CN([C@@H](C)CO)C(=O)c2cc(NC(=O)CCCN(C)C)ccc2O[C@@H](C)CCCCO[C@H]1CN(C)Cc1ccccc1 | 0 | 1 | . | . | . | . | .
CN(C)CC(=O)N[C@H]1CC[C@H](CCNC(=O)Nc2ccc(F)cc2)O[C@@H]1CO | 1 | 1 | . | . | . | . | .
COc1ccc(C2c3c(oc4ccc(Cl)cc4c3=O)C(=O)N2CCN2CCOCC2)cc1 (configuration not stated) | 72* | 2 | -5 | -12 | -6 | 10 | 6
CNC(=O)N(O)C1N(/N=C/c2cccnc2)C(=S)SC1(C)C (configuration not stated) | . | 2 | -9 | -12 | . | . | .
CC(C)(C)[S@@](=O)N1Cc2cc(C(=O)N3CCCCC3)nc(-c3cccc(-c4ccc(F)cc4)c3)c2[C@H]1CCO | -2 | 1 | . | . | . | . | .
CS(=O)(=O)c1ccc2nc(NC(=O)c3ccc(NS(=O)(=O)c4ccc(F)c(F)c4)cc3)sc2c1 | -1 | 2 | 2 | 7 | . | . | .
Oc1ccc(/C=N/n2c(C3CCCCC3)n[nH]c2=S)c(O)c1 | -2 | 1 | ? | -4 | . | . | .
O=C(NCC[C@H]1CC[C@@H](NC(=O)C2CCCCC2)[C@H](CO)O1)Nc1ccc(Cl)cc1 | 2 | -3 | . | . | . | . | .
CN1c2ccc(-c3cccc(F)c3)cc2[C@H]2[C@H](CCN2C(=O)C2CCOCC2)[C@H]1CO | 76* | 2 | . | . | -3 | i | -1
O=C(Nc1ccc(F)c(F)c1)C1CCN(S(=O)(=O)c2cccs2)CC1 | 58* | 0 | -1 | -1 | -9 | 14 | -5
CC(=O)N1CC[C@@H]2[C@@H](CO)N(C)c3ccc(-c4ccccc4)cc3[C@@H]21 | 42* | 17* | . | . | 18 | i | 10
CCCN(C)C[C@H]1OCCCC[C@@H](C)Oc2ccc(NC(=O)NC(C)C)cc2C(=O)N([C@@H](C)CO)C[C@H]1C | -1 | -3 | . | . | . | . | .
Cc1ccc(-c2nnc(N3CCN(C(=O)CSc4ncn[nH]4)CC3)c3ccccc23)cc1 | 52* | . | -3 | 23 | -8 | 6 | -1
COc1ccc(CN(C)C[C@@H]2OCCCC[C@@H](C)Oc3ccc(NS(=O)(=O)c4ccc(C)cc4)cc3C(=O)N([C@H](C)CO)C[C@H]2C)cc1 | 4 | 1 | . | . | . | . | .

High-throughput results (PubChem)
